# Compounds with a hit are over-represented: about 9% of the library has one in this group of screens.
# JMJD2A Tudor inh – JMJD2A Tudor domain (human) inhibition | AlphaScreen JMJD2A-Tudor / H3K4me3 peptide binding | O75164 | Potency, µM (series often up to 114 µM), without a hit: at the highest dose activity change, negative = inhibition, actives largely listed as inhibitors | 390,000 compounds, 4.4% hits | AID 504339; further: on the % scale 0 is the no-effect control and ±100 the full control effect; nearly all actives have a fitted effect of over 50% in size
# PLK1 PBD inh – blocks phosphopeptide binding to human PLK1 polo-box domain. P53350. Plk1 PBD binding of FITC phosphopeptide, fluorescence polarization. Potency, µM, for the others: max response, negative = inhibition, hits mostly inhibitors. 360,000 compounds, 2.8% hits. AID 720504; further: series mostly up to about 57 µM; on the % scale 0 is the no-effect control and ±100 the full control effect; nearly all actives have a fitted effect of over 65% in size
# BAZ2B block – inhibitors of human BAZ2B bromodomain. Q9UIF8. AlphaScreen BAZ2B-H3K14Ac peptide displacement. Potency, µM (series often up to 114 µM), without a hit: at the highest dose activity change, negative = inhibition, actives largely listed as inhibitors. 360,000 compounds, 4.4% hits. AID 504333; further: on the % scale 0 is the no-effect control and ±100 the full control effect; nearly all actives have a fitted effect of over 60% in size
#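 AlphaScreen displacement of biotin-H3(5-23)K14Ac peptide (50 nM final) from BAZ2B (50 nM final) in PBS pH 7.4, 0.01% Tween-20; complex preformed 30 min RT, then compounds (top 110 uM) 30 min RT, beads 20 min dark.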
# HP1b binding inh – inhibitors of HP1-beta chromodomain binding to methylated histone tails. AID 540317. 390,000 compounds, 0.56% hits. P83916. Potency, µM (doses to about 114 µM), for the others: at the top dose activity change, negative = inhibition, most hits filed as inhibitors. AlphaScreen HP1-beta / biotin-H3K9me3 peptide binding; further: nearly all actives have a fitted effect of over 70% in size
# Target sequence (P83916 whole entry, looked up): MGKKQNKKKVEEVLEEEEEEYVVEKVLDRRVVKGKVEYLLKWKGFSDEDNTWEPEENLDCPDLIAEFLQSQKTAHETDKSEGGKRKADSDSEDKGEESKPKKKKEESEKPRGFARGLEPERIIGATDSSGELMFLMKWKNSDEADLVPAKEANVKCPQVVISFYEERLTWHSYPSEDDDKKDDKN
#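 HP1-beta protein (50 nM final) preincubated 30 min at room temperature with biotinylated H3(1-18)K9me3 peptide (50 nM) in PBS pH 7.4, 0.01% Tween-20, then compound added for 30 min. AlphaScreen streptavidin donor/nickel chelate acceptor beads (10 ug/mL final), 30 min dark, luminescence read.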
# 12-LOX inh – inhibitors of human 12S-lipoxygenase ALOX12; purified 12hLO, xylenol orange hydroperoxide absorbance; Potency, µM (titrated, usually from 108 µM), for the others: at the highest dose activity change, negative = inhibition, usual class: inhibitors; 580,000 compounds, 1.1% hits; further: on the % scale 0 is the no-effect control and ±100 the full control effect
#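 Hydroperoxide product was detected by ferrous iron/xylenol orange as the 573 to 405 nm absorbance ratio. Arachidonic acid at 40 uM (final) was turned over for 30 min at room temperature by 150 nM human 12hLO, pH 7.0 Hepes buffer, after 15 min compound preincubation.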
# G9a block – G9a (human) methyltransferase inhibition; Potency, µM (top dose mostly 102 µM), for inactives: top-dose activity, negative = inhibition, actives largely listed as inhibitors; 350,000 compounds, 8.8% hits; AID 504332; Q96KQ7; G9a H3K9 monomethylation, AlphaScreen, 2 h; further: on the % scale 0 is the no-effect control and ±100 the full control effect; nearly all actives have a fitted effect of over 75% in size
# Target sequence (Q96KQ7 913-1193 limits assumed): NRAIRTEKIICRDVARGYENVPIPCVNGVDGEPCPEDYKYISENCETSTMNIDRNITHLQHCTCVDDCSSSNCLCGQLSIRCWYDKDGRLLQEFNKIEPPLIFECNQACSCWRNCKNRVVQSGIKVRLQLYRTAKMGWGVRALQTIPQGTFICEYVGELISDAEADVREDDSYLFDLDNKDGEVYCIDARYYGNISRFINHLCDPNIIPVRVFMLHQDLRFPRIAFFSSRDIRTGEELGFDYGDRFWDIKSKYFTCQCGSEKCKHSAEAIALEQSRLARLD
#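 Chemiluminescent proximity detection of H3K9 monomethylation, read after 10 min bead incubation in the dark. Reaction: 20 nM G9a, 500 nM biotin-H3K9 peptide, 20 uM SAM cofactor, 2 h, room temperature, following 15 min enzyme-compound preincubation.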
# The depositor's hits bear a star; ? = inconclusive; . = not tested or not shown; [ ] = another dose, or the depositor's remark. The call rests on the fitted dose curve; in most records, active means well fitted curve in the direction sought with a large enough effect; inconclusive means small, poorly fitted or top-dose-only effect, or another doubt; inactive means no such curve, though single readings can be large; an effect the other way counts as inactive or inconclusive. Potency means the concentration at half of the fitted maximal effect.
SMILES,JMJD2A Tudor inh,PLK1 PBD inh,BAZ2B block,HP1b binding inh,12-LOX inh,G9a block
Cn1c(=O)c(C(=O)COC(=O)c2cc(-c3ccco3)nc3ccccc23)c(N)n(Cc2ccccc2)c1=O,.,.,45µM*,.,.,8.9µM*
O=C(CNC(=S)N(CCCN1CCOCC1)Cc1cccs1)N1CCOCC1,-3%,-2%,-4%,14%,-3%,11%[59 µM]
COc1cc(C(=O)Oc2c(Sc3ccccc3)c(C)nn2-c2ccccc2)cc(OC)c1OC,-2%,.,-25%,64%,?,4µM*
C=CCOc1ccc2c(c1)c(=O)cc(C(=O)O)n2CC,-13%,-4%,-6%,40%,?,45µM*
CC(/C=C1\SC(=S)N(CC(=O)N2CCN(c3ccccc3)CC2)C1=O)=C\c1ccccc1,-6%,-14%,-37%,14%,1%,-11%[59 µM]
COCCNC(=S)Nc1ccccn1,-8%,-1%,-4%,31%,?,.
CC1=Nc2cc(C(=O)NCCCN3CCOCC3)ccc2Sc2c(C)ccc(C)c21,-32%,-2%,-17%[57.1 µM],22%,-15%,17%
O=S(=O)(Nc1ccc(S(=O)(=O)Nc2ccccc2)cc1)c1ccccc1,-21%,-2%,2%,14%,-10%,-28%
COc1cc(OC)c(C(=O)C=Cc2ccc(OC)c(OC)c2)c(OC)c1,-26%,-16%,.,-10%,-20%,.
CC1=CC(C)(C)N2C(=O)C(=O)c3cc(OC(=O)c4ccco4)cc1c32,35µM*,27µM*,35µM*,32µM*,?,35µM*
CCOC(=O)c1cccnc1,.,.,.,.,.,16%[59 µM]
Cc1ccc(C)c(NC(=O)CN(C)C(=O)c2ccc(S(=O)(=O)N(C)c3ccccc3)cc2)c1,-22%,3%,6%,21%,-20%,18%[12.7 µM]
COc1cc(/C=C/C(=O)O)cc(S(=O)(=O)Nc2ccc3cn[nH]c3c2)c1OC,-4%,3%,-3%,37%,2%,-13%[2.33 µM]
c1ccc(-c2csc3ncn4nnnc4c23)cc1,14µM*,-12%,0%,?,-16%,-22%[12.7 µM]
CC(=O)OCC[n+]1c(C)n(-c2ccccc2)c2ccc(Cl)cc21,?,0%,1%,21%,?,50µM*
CCOc1ccc(-c2n[nH]c(C(=O)NN)c2C)cc1,-22%,?,1%,12%,14%,8%[59 µM]
C=C(c1ccc(OCCO)cc1)c1ccc(OCCO)cc1,10%[11.4 µM],27µM*,11%,0%,-1%,-40%[12.7 µM]
COc1ccccc1N1CCN(C(=O)c2cc(-c3ccccc3O)on2)CC1,-11%,-15%,-4%,-19%,-17%,-13%
O=C1Nc2ccc(Br)cc2/C1=C/C(=O)c1ccc2c(c1)OCO2,?,?,?,-13%,?,10µM*
Cc1ccc(C(=O)OCC(=O)c2ccc(CC(=O)N3CCOCC3)s2)c(C)c1,13µM*,-21%,50µM*,-36%,.,45µM*
Cc1ccc(S(=O)(=O)N(CC(=O)O)Cc2ccco2)cc1,89µM*,-29%,56µM*,-10%,-23%,32µM*
O=C(Cc1cc(=O)oc2cc(O)ccc12)NC(Cc1ccc(Cl)cc1)C(=O)O (stereo not drawn),?,30µM*,3%,9%,6%,-4%
C/C(=N\Nc1nncc2ccccc12)c1ccc(OCC(=O)N(C)C)cc1,-24%,-3%,?,-18%,11%,45µM*
CCNC(=S)NNC(=O)CSc1nc2ccccc2[nH]1,-21%,-13%,-27%,8%,-2%,45µM*
COc1cc([N+](=O)[O-])cc(/C=C2/SC(=S)N(Cc3ccccc3)C2=O)c1O,18µM*,30µM*,14µM*,?,16µM*,10µM*
SMILES,JMJD2A Tudor inh,PLK1 PBD inh,BAZ2B block,HP1b binding inh,12-LOX inh,G9a block
CC(OC(=O)c1cc(-c2ccco2)nc2ccccc12)C(=O)NC(=O)NC(C)(C)C (stereo not drawn),.,.,.,.,8.9µM*,.
COC(=O)C1=C(C)N(Cc2ccccc2)C(=S)NC1c1ccc(Cl)cc1 (stereo not drawn),.,.,.,.,35µM*,.
CCN(CC)CCOc1c(C)cccc1Cl,-13%,-6%,79µM*,18%,-23%,-6%
COc1ccc(/C(O)=C/C(=O)C(=O)Nc2c(C)n(C)n(-c3ccccc3)c2=O)cc1,22µM*,-5%,?,9%,-24%,?
CC(=O)Nc1nc2c(s1)CCc1ccccc1-2,-27%,-1%,-30%,5%[57 µM],3%,0%[59 µM]
Cc1ccccc1C(=O)NC12CC3CC(CC(C3)C1)C2,.,.,.,.,-22%,.
CCOc1ccc(NC(=O)c2ccccn2)cc1,16µM*,-16%,8%,18%,-11%,-4%[59 µM]
N#C/C(=C\c1ccc(O)c(O)c1)C(=O)N1CCc2ccccc21,16µM*,6%,8.9µM*,?,?,6.3µM*
O=C1ON=C(c2ccccc2)/C1=C/c1ccco1,-36%,1.1µM*,40µM*,12%,7.9µM*,32µM*
CCOc1ccc(CN(C)c2nn3c(=O)cc(C)nc3s2)cc1,.,.,.,.,25%,.
COc1ccc(C(=S)N2CCOCC2)cc1OC(=O)c1ccccc1,-35%,27µM*,-38%,?,?,10µM*
COc1ccc(CCN2C(=O)N(c3ccc(F)cc3)C(=O)C2CC(=O)Nc2ccc(F)c(F)c2)cc1 (stereo not drawn),-22%,.,-12%,24%,?,-6%[59 µM]
Cn1c2ccccc2c2nn(-c3ccccc3)c(=O)cc21,-11%,-4%,5%,23%,-18%,7%[2.33 µM]
OC(c1ccccc1)(c1ccccc1)C1CCN(CCCOc2ccc(-c3ccc(F)cc3F)cc2)CC1,.,.,.,.,40µM*,.
Cc1cccc(C)c1Nc1c(-c2ccsc2)nc2ccccn12,45µM*,.,?,?,?,14µM*
Cc1ccc(C(=O)Nc2nc3ccccc3[nH]2)cc1,-16%,-4%,3%,7%,6%,-10%
O=c1/c(=C\c2ccc(O)cc2)sc2n1C(c1ccccc1)C(c1ccccc1)=NN=2 (stereo not drawn),-30%,9%,-31%[57.1 µM],-6%,?,45µM*
CC(C)Oc1ccc(C(=O)Nc2nnc(C3=COCCO3)o2)cc1,?,-9%,?,35%,-18%,7%
Cc1ccc(Cl)cc1N1CCN(C(=O)CN2C(=O)COc3ccc(S(=O)(=O)N4CCC(C)CC4)cc32)CC1,-17%,.,-13%,23%,-3%,3%[59 µM]
COc1ccc(N2C(=O)C3C(C2=O)C2C=CC3C23CC3)c(OC)c1 (stereo not drawn),-3%,-15%,-3%,67%,0%,?
